High-throughput results: PubChem, National Center for Advancing Translational Sciences (NCATS)
The list is not random: actives were taken first. Their share in the collection is about 19%.
TDP1 cell noCPT = qHTS for Inhibitors of human tyrosyl-DNA phosphodiesterase 1 (TDP1): qHTS in cells in absence of CPT | 420,000 compounds, 15% hits | DT40 Tdp1-/- hTDP1 cells, no CPT, ATP luminescence, 48 h | AID 686978, 2013 | Potency, µM (doses to about 46.2 µM), inactives show at the highest dose activity change, negative = growth inhibition, actives largely listed as inhibitors; also: nearly all actives have a fitted effect of over 55% in size
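Chicken DT40 Tdp1-/- cells stably complemented with human TDP1 were seeded at 400 cells/well with DMSO in place of 20 nM camptothecin. After compound pinning, cells grew at least 48 hr at 37 °C; viability read by CellTiter-Glo luminescence.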
Gal4-VP16 FLuc = inhibits Gal4-VP16 luciferase reporter, ROR gamma counter-screen; Drosophila S2 Gal4-VP16 UAS-luciferase, luminescence, 20 h; Potency, µM (titrated, usually from 53.6 µM), without a hit: top-dose activity, negative = inhibition, most hits filed as inhibitors; 310,000 compounds, 3.5% hits; AID 2546;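 also: Gal4-VP16 expression switched on by copper sulfate through the metallothionein promoter; nearly all actives have a fitted effect of over 50% in size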
TDP1 inh = TDP1 (human) enzyme inhibition; Potency, µM (doses to about 130 µM), for inactives: top-dose activity change, negative = inhibition, most hits filed as inhibitors; 350,000 compounds, 0.28% hits; AID 485290; Q9NUW8; recombinant TDP1, AlphaScreen DNA substrate cleavage; also: nearly all actives have a fitted effect of over 40% in size
Target sequence (Q9NUW8 whole entry, looked up): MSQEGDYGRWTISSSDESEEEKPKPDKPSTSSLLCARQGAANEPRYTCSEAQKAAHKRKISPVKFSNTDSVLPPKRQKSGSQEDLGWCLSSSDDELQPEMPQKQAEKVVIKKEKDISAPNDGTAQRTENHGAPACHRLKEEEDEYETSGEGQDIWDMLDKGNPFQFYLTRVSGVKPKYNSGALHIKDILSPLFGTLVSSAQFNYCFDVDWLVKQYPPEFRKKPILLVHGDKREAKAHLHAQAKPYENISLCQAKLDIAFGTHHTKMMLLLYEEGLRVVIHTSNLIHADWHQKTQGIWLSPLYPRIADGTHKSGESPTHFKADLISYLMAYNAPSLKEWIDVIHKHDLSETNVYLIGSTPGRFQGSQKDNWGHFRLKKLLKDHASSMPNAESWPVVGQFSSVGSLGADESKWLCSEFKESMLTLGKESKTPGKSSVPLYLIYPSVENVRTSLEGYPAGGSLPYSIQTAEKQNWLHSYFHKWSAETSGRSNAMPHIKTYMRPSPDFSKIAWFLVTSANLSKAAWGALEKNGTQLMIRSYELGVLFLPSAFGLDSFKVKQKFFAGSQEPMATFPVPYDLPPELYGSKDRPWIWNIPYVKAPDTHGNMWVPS
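Here, a 5' biotin and 3' phosphotyrosine-FITC DNA oligonucleotide reports Tdp1 activity: intact substrate bridges AlphaScreen beads, while cleavage leaves a 3' phosphate and drops signal. All incubations at room temperature.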
TDP1 cell CPT = DT40-hTDP1 cell growth loss with CPT; chicken DT40 Tdp1-/-;hTDP1 cells + 20 nM CPT, ATP luminescence, 48 h; Potency, µM (series often up to 46.2 µM), for the others: at the top dose activity change, negative = growth inhibition, hits mostly inhibitors; 420,000 compounds, 12% hits; AID 686979; also: nearly all actives have a fitted effect of over 55% in size
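Chicken DT40 Tdp1-/- cells stably complemented with human TDP1 were seeded at 400 cells/well in medium containing 20 nM camptothecin, exposed to pin-transferred compounds, and grown at 37 °C for at least 48 hr. Viability was read as ATP luminescence.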
RORg inh = ROR gamma (mouse) transcription inhibition. P51450. Drosophila S2 Gal4-RORgamma UAS-luciferase reporter, 20 h. Potency, µM (highest dose often 53.6 µM), without a hit: top-dose activity change, negative = inhibition, most hits filed as inhibitors. 310,000 compounds, 5.4% hits. AID 2551; also: nearly all actives have a fitted effect of over 60% in size
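Read-out: Photinus luciferase luminescence; inhibitors lower reporter signal. Insect Schneider cells with Gal4-ROR gamma fusion under metallothionein promoter, UAS reporter; 700 uM final copper sulfate induction, 20 hr, ambient temperature.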
The depositor's hits bear a star; ? = inconclusive; · = not tested or not shown; [ ] = remark or other dose. Calls follow the shape of the dose curve; as a rule, active = well fitted curve in the direction sought with a large enough effect; inconclusive = small, poorly fitted or top-dose-only effect, or another doubt; inactive = no such curve, though single readings can be large; an effect the other way counts as inactive or inconclusive. % is scaled to controls: 0 for no effect and ±100 for the full control effect; potency is read from the fitted curve at half-maximal effect.

SMILES | TDP1 cell noCPT | Gal4-VP16 FLuc | TDP1 inh | TDP1 cell CPT | RORg inh
Cc1ccc(S(=O)(=O)N2CCC(C(=O)Nc3ccccc3N3CCCCC3)CC2)cc1 | ? | -3% | 2% | 18µM* | 2%
Cc1cc(C)n(C(=O)c2ccc(C)c(S(=O)(=O)N3CCCCC3)c2)n1 | -14% | -8% | 2% | -19% | -30%
O=C(c1ccccc1)c1ccc(OCCCN2CCCC2)cc1 | -20% | 6% | -12% | -1% | 20%
Clc1ccc(-c2cnc3n2CCC3)cc1 | -28% | -6% | 8% | -23% | 18µM*
COC(=O)CC1Oc2ccc(Cl)cc2-n2cc(-c3ccc(F)cc3)nc21 (centres undefined) | -18% | · | -1% | -14% | ·
Fc1ccc(OCCOCCN2CCNCC2)cc1 | -16% | -13% | 6% | -1% | -2%
Cc1cccc(NC(=O)c2ccc([N+](=O)[O-])cc2Cl)n1 | ? | 5% | -1% | ? | 0%[10 µM]
COc1cccc(C2=NN(C(=O)c3ccccc3)C(O)(C(F)(F)F)C2)c1 (centres undefined) | 21µM* | ? | 5% | 16µM* | 10µM*
CC(=O)c1ccc(OCCCC(=O)Nc2nnc(C3CC3)s2)cc1 | -1% | · | -3% | 1% | ·
NS(=O)(=O)c1ccc(NC(=O)CN(C(=O)C(F)(F)F)C2CCCC2)cc1 | -5% | · | · | -6% | ·
COC(=O)CN(Cc1ccccc1)S(=O)(=O)c1ccc(OC)c(OC)c1 | -4% | 9% | -3% | -8% | -2%
CCOC(=O)c1nc2ccc(C)cc2c2c1C1CC(c3c(Cl)cccc31)N2C(=O)OCc1ccccc1 (centres undefined) | 18µM* | · | · | 15µM* | ·
Cc1cc(C)nc(NN2C(=O)/C(=C/c3ccccc3)SC2=S)n1 | ? | -12% | -8% | -26% | 13µM*
O=C(Nc1cc(S(=O)(=O)N2CCOCC2)ccc1N1CCCC1)c1ccc(F)cc1 | ? | · | 5% | 13µM* | ·
CCOc1ncccc1C(=O)Nc1cccc(-c2nc3cccnc3s2)c1 | 13µM* | 2% | 3% | ? | 11%
CS(=O)(=O)Nc1c(O)ccc2c1CCCC2C1=NCCN1 (centres undefined) | 11% | · | 10% | -5% | ·
Cc1ccc(-n2c(Cc3ccccc3)n[nH]c2=S)cc1 | 12% | 10µM* | 4% | 1% | 4µM*
Cc1ccc2c(CNCc3cccs3)c(C(=O)O)n(Cc3ccc(F)cc3)c2c1 | 5.2µM* | · | 3% | 6.5µM* | ·
COc1ccc(CNC(=O)c2nc(SC(C)C)ncc2Cl)cc1 | 23µM* | · | 0% | 29µM* | ·
CCOC(=O)N1CCN(C(=O)CN2C(=O)COc3ccc(C)cc32)CC1 | -8% | -1% | -6% | -4% | ?
Cc1ccc2sc(NNC(=O)C3=COCCO3)nc2c1C | -3% | ? | 10% | 8% | 5.6µM*
Cc1ccc2nc(N(CCCN(C)C)C(=O)c3cc(-c4cccs4)nc4ccccc34)sc2c1 | ? | ? | 8%[56.1 µM] | 16µM* | 14µM*
CC(=O)Nc1cccc(-c2ccnc3c2CC(C)(C(=O)NCc2ccc(N(C)C)cc2)O3)c1 (centres undefined) | 2.9µM* | · | · | 3.3µM* | ·
COc1ccc(CCNC(=O)c2ccc3c(c2)OCCO3)cc1 | 22% | 0% | 1% | 4% | -8%
CCOC(=O)NC(NC(=S)Nc1ccc(OC)cc1)C(Cl)(Cl)Cl (centres undefined) | -2% | ? | 3% | 0% | -24%
SMILES | TDP1 cell noCPT | Gal4-VP16 FLuc | TDP1 inh | TDP1 cell CPT | RORg inh
CN(c1ccc(C(=O)N2CCCCC2)cc1)S(=O)(=O)c1cccs1 | ? | -16% | 1% | ? | 195%
Cc1ccc(-c2nc(-c3cc4cccc(OCc5cccc(F)c5)c4oc3=O)no2)cc1 | 13µM* | · | 2% | 15µM* | ·
CCOC(=O)/C(C#N)=C/c1cc2ccc(C)cc2nc1Cl | 2.9µM* | -10% | 3% | 4.1µM* | 6%
CCOC(=O)[C@]12CCC=C1N(Cc1ccc(Cl)cc1Cl)C(=O)[C@H](CC(=O)N1CCN(C(=O)c3ccco3)CC1)C2 | 16µM* | · | · | 16µM* | ·
COc1ccc(CCNc2ncnc3c2c(-c2ccccc2)cn3-c2ccc(F)cc2)cc1OC | 15µM* | · | 5% | 15µM* | ·
COc1ccc2c(Sc3ccccc3)c(C(=O)NCc3cccc(OC)c3OC)[nH]c2c1 | ? | · | 3% | ? | ·
O=C(Nc1cccc([N+](=O)[O-])c1)c1cccc(C(=O)Nc2cccc([N+](=O)[O-])c2)c1 | 7.3µM* | -9% | 0% | ? | 25%
COc1ccc(NC(=O)CSc2nc3ccc(OC)cc3[nH]2)cc1 | -4% | 20% | · | -7% | ?
O=C(N/N=C/c1ccccc1OC(=O)c1ccc2c(c1)OCO2)c1cccc(F)c1 | 1.3µM* | ? | 3% | 1.2µM* | 13µM*
COCCNc1nc(NCCOc2ccccc2)c2sc(-c3ccccc3)cc2n1 | 15µM* | · | · | 16µM* | ·
Cc1ccc2c(c1)N(C(=O)CCC(=O)NCCCN1CCC(Cc3ccccc3)CC1)CCO2 | 18µM* | -6% | · | ? | -22%
CC(/C=N/NC(=O)c1cccc([N+](=O)[O-])c1)=C\c1ccccc1 | 2% | -11% | 2% | -3% | -26%
COc1cccc2c3c(c(C)nc12)CCN3c1ccccc1 | 15µM* | -8% | 3% | ? | -31%
COc1ccc(CCNC(=O)Cc2c(C)c3c(cc(C)c4c(C)c(C)oc43)oc2=O)cc1OC | -10% | · | -2% | -8% | ·
CC(=O)OC1CC(C)(C)N(OC(=O)c2ccc(N)cc2)C(C)(C)C1 | -20% | 0% | -9% | ? | 5%
CCOC(=O)c1cc(CC)sc1NC(=O)Cc1ccsc1 | ? | -2% | 4% | ? | 34%
Cc1ccc2c(c1)C(=O)C(=O)N2CC1COc2ccccc2O1 (centres undefined) | 2.3µM* | 12% | · | 2.3µM* | ?
CCN(CCCC(=O)c1ccc(F)cc1)CCc1ccccc1 | ? | -9% | 3% | ? | -16%
COc1ccccc1NC(=O)c1sc2nc3c(cc2c1N)CN(Cc1ccccc1)CC3 | ? | · | 12% | 15µM* | ·
COc1ccc(Cn2ccc3nc(C)c(C(=O)N4CCN(c5cccc(OC)c5)CC4)cc3c2=O)cc1 | ? | · | 11% | 15µM* | ·
CCn1c(SCC(=O)Nc2nccs2)nnc1-c1ccc(S(=O)(=O)N2CCCCC2)cc1 | 16µM* | -8% | 5% | ? | 7%
COc1ccc(NC(=O)CCS(=O)(=O)c2ccc3c(c2)NC(=O)C(C)S3)cc1OC (centres undefined) | ? | -5% | 2% | ? | 3%
